Assay results from PubChem BioAssay (NCI).
Several values for one entry are separate records, joined by “and”; a condition that tells them apart may be missing. Equal values may be shown once. This is part of a sample that, as a whole, favours compounds with a hit. Of some 83,000 tested, about 20% had one in any assay.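 Assay: single dose, 48 h. Readout: percent growth (0 = no net growth; negative = cell death). Active: <10.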 Activity calls are given as the source filed them.

Tests used:
Experiment in all cases: NCI-60 one-dose screen, 48 h (100 = growth as untreated, 0 = no growth, -100 = all killed)
Conditions in all cases: 10 µM unless noted
HCT-15 colon = tested on: HCT-15 colon
HT29 colon = tested on: HT29 colon
SNB-75 CNS = tested on: SNB-75 CNS
SNB-19 CNS = tested on: SNB-19 CNS
U251 CNS = tested on: U251 CNS
PC-3 prostate = tested on: PC-3 prostate
SK-MEL-5 melanoma = tested on: SK-MEL-5 melanoma
UACC-62 melanoma = tested on: UACC-62 melanoma
LOX IMVI melanoma = tested on: LOX IMVI melanoma
SK-MEL-28 melanoma = tested on: SK-MEL-28 melanoma
EKVX NSCLC = tested on: EKVX NSCLC
SN12C renal = tested on: SN12C renal
UO-31 renal = tested on: UO-31 renal
TK-10 renal = tested on: TK-10 renal
ACHN renal = tested on: ACHN renal
CAKI-1 renal = tested on: CAKI-1 renal
A498 renal = tested on: A498 renal
CCRF-CEM leukemia = tested on: CCRF-CEM leukemia
MOLT-4 leukemia = tested on: MOLT-4 leukemia
SK-MEL-2 melanoma = tested on: SK-MEL-2 melanoma

| Structure (SMILES) | growth (HCT-15 colon) | growth (HT29 colon) | growth (SNB-75 CNS) | growth (SNB-19 CNS) | growth (U251 CNS) | growth (PC-3 prostate) | growth (SK-MEL-5 melanoma) | growth (UACC-62 melanoma) | growth (LOX IMVI melanoma) | growth (SK-MEL-28 melanoma) | growth (EKVX NSCLC) | growth (SN12C renal) | growth (UO-31 renal) | growth (TK-10 renal) | growth (ACHN renal) | growth (CAKI-1 renal) | growth (A498 renal) | growth (CCRF-CEM leukemia) | growth (MOLT-4 leukemia) | growth (SK-MEL-2 melanoma) |
| --- | --- | --- | --- | --- | --- | --- | --- | --- | --- | --- | --- | --- | --- | --- | --- | --- | --- | --- | --- | --- |
| CC(C)Cc1ccc(C(C)C(=O)NCc2ccc(Cn3c(=O)sn(CCCI)c3=O)cc2)cc1 (centres undefined) | 101% (inactive) and -54.2% (active) | 61.7% (inactive) and -58.7% (active) | 95.4% (inactive) and -73.6% (active) | 85.4% (inactive) and 37.4% (inactive) | 83.4% (inactive) and -70.5% (active) | 93.6% (inactive) and -70% (active) | 74.2% (inactive) and -96.6% (active) | 95.2% (inactive) and -83.2% (active) | 99.6% (inactive) and -96.6% (active) | 106% (inactive) and -72.2% (active) | 90.6% (inactive) and -64.7% (active) | 90.4% (inactive) and -76.9% (active) | 70.3% (inactive) and -100% (active) | 99.8% (inactive) and -90.7% (active) | 72% (inactive) and -100% (active) | 92.1% (inactive) and -82.9% (active) | 79.4% (inactive) and -2.41% (active) | 37% (inactive) and 2.58% (active) | 49% (inactive) and -3.72% (active) | – |
| CCC(C)C1(C2CCCC2)NC(=O)NC1=O (centres undefined) | 107% (inactive) and 102% (inactive) | 97.3% (inactive) and 108% (inactive) | 94.5% (inactive) and 103% (inactive) | 98.8% (inactive) and 99.7% (inactive) | 105% (inactive) and 108% (inactive) | 102% (inactive) and 95.2% (inactive) | – | 95.5% (inactive) and 96.8% (inactive) | 92.2% (inactive) | 109% (inactive) and 108% (inactive) | 108% (inactive) and 100% (inactive) | 100% (inactive) and 96% (inactive) | 86.3% (inactive) and 96.6% (inactive) | 92.4% (inactive) and 118% (inactive) | 111% (inactive) and 108% (inactive) | 112% (inactive) and 94% (inactive) | 108% (inactive) and 81.8% (inactive) | 92.8% (inactive) and 107% (inactive) | 91.2% (inactive) and 106% (inactive) | 94.2% (inactive) and 129% (inactive) |
| CCOC(=O)C(CNc1ccccc1)C(=O)OCC | 106% (inactive) | 105% (inactive) | 77.9% (inactive) | 91.2% (inactive) | 93.5% (inactive) | 98.2% (inactive) | 100% (inactive) | 103% (inactive) | 101% (inactive) | 103% (inactive) | – | 105% (inactive) | 84.7% (inactive) | 106% (inactive) | 102% (inactive) | 94.9% (inactive) | 98.5% (inactive) | – | – | 109% (inactive) |
| COc1cc(NS(C)(=O)=O)ccc1Nc1c2ccccc2nc2c(C)cccc12 | 7.59% (active) and 0.251% (active) | -36.8% (active) and 0.935% (active) | -7.95% (active) and -6.77% (active) | 19.8% (inactive) and 25.2% (inactive) | -3.95% (active) and -7.3% (active) | 17.8% (inactive) and 28.4% (inactive) | -29.9% (active) and 2.9% (active) | 1.52% (active) and 23.3% (inactive) | -49.9% (active) and -3.55% (active) | 21.6% (inactive) and 21% (inactive) | – | -8.74% (active) and 6.11% (active) | -22.1% (active) and -17.6% (active) | -39.5% (active) and -35.3% (active) | -60.1% (active) and -56.2% (active) | -35.7% (active) and -10.5% (active) | -44% (active) and -27.8% (active) | -11% (active) | -12.1% (active) and -13.6% (active) | 20.4% (inactive) and 44.2% (inactive) |
